Our source for the composite z-score and z-score values is PubChem BioAssay.

The structures appear in SMILES notation. The source made the active and inactive calls.

A short description of experiment [1]: small molecules captured by biotinylated probe aFSTL3 – biochemical, small-molecule microarray, fluorescence 635/667, stem cell growth factor project, primary screen (AID 1064).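 Further: measures binding of the biotinylated anti-FSTL3 antibody to printed compounds.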 The following applies: higher = more signal.
Experiment [2] can be described thus: binders from COS7 lysate, DM2A8 probe, primary screen, torsin A project, cell lysate, small-molecule microarray, fluorescence 635/667 (AID 1065). The following applies: higher = more signal, COS7 lysate expressing mutant human TOR1A.
Experiment [3] can be described thus: small molecules captured by biotinylated probe aFGF2 – biochemical, small-molecule microarray, fluorescence 635/667, stem cell growth factor project, primary screen (AID 1067).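 Further: measures binding of biotinylated aFGF2 protein to printed compounds on slides; z-score merges feature fluorescence and signal-to-noise across triplicate slides.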 The following applies: higher = more signal.
The nature of experiment [4]: small molecules captured by biotinylated probe aFGF10 – biochemical, small-molecule microarray, fluorescence 635/667, stem cell growth factor project, primary screen (AID 1071).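 Further: score merges 667 nm spot intensity and signal to noise from triplicate slides.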 The conditions noted are these: higher = more signal.
Experiment [5] deals with Neurogenic locus notch homolog protein 2 (Homo sapiens) (UniProt Q04721). Kind of experiment: small molecules binding Notch2 protein – biochemical, small-molecule microarray, 635 nm fluorescence, stem cell growth factors, primary screen (AID 1073). The following applies: higher = more signal.
In experiment [6] the target is Pro-neuregulin-1, membrane-bound isoform (Homo sapiens) (UniProt Q02297). Kind of experiment: small molecules binding neuregulin-1 protein – biochemical, small-molecule microarray, fluorescence 635/667, psychiatric disease protein project, primary screen (AID 1075).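 Further: score combines 667 nm spot fluorescence with signal to noise.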 The following applies: NRG1 binding, 635 nm fluorescence, higher = more signal.
Experiment [7] concerns Neuregulin-1 EGF-like domain. The experiment in a line: small molecules binding NRG1 EGF domain – biochemical, small-molecule microarray, 635 nm fluorescence, primary screen (AID 1081).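 Further: binding of the protein to compounds printed on small-molecule microarray slides.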 The conditions noted are these: higher = more signal.
Experiment [8] is described as follows: FRG1 expression reporter modulators in myotubes – cell-based, C2C12 myotubes, firefly/Renilla luciferase, luminescence, FRG1 inhibition for FSHD, primary screen (AID 1084). The conditions noted are these: FRG1 promoter luciferase, higher = more signal, called active from +8 up or from −8 down.
Experiment [9] can be described thus: small molecules captured by biotinylated probe aFST – biochemical, small-molecule microarray, fluorescence 635/667, stem cell growth factor project, primary screen (AID 1086).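 Further: score merges 667 nm fluorescence with signal-to-noise of each printed compound spot.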 The conditions noted are these: higher = more signal.
Experiment [10] can be described thus: binders of probe aHhip on microarray, primary screen, stem cell growth factor project, biochemical, small-molecule microarray, fluorescence 635/667 (AID 1087).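 Further: score merges spot fluorescence at 667nm with spot signal to noise ratio.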 The conditions noted are these: higher = more signal.
Experiment [11] deals with PRMT1 (protein arginine N-methyltransferase 1). The experiment in a line: small molecules binding arginine methyltransferase PRMT1 – biochemical, small-molecule microarray, 635 nm fluorescence, primary screen (AID 1088).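 Further: binding of Prmt1 protein to compounds spotted on small-molecule microarray slides.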 The following applies: higher = more signal.
Experiment [12] in a line: growth effects on S. cerevisiae YJM789 – YJM789 clinical isolate, OD600, 24 h, basal, primary screen (AID 1089).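 Further: growth of clinical yeast isolate S. cerevisiae YJM 789 seeded 1000 cells per well; test concentration not given here.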 The following applies: higher = more signal, called active from +8 up or from −8 down.
A short description of experiment [13]: S. pombe growth modifiers, basal conditions – strain 972, OD600, 24 h, no modulator, primary screen (AID 1090).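 Further: basal condition with compound alone and no growth modifier present; test concentration not given here.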 The following applies: S. pombe 972 growth, higher = more signal, called active from +8 up or from −8 down.
Experiment [14] can be described thus: budding yeast growth modifiers under rapamycin – strain BY4716, OD600, 96 h, primary screen (AID 1091). Further: test concentration not given here. The conditions noted are these: S. cerevisiae BY4716 + rapamycin, higher = more signal, called active from +8 up or from −8 down.
The target in experiment [15] is Torsin-1A-interacting protein 2 (Homo sapiens) (UniProt Q8NFQ8). The experiment in a line: small molecules binding lysate-expressed LULL1 – cell lysate, human LULL1 lysate, 635/667 nm fluorescence, primary screen (AID 1092).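 Further: probe is lysate of COS7 cells overexpressing human LULL1; score merges per-feature 667 nm fluorescence with signal-to-noise.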 The following applies: small-molecule microarray, hLULL1 lysate binding, 635 nm fluorescence; higher = more signal.
Experiment [16] can be described thus: optical density change of DRC41 E. coli – strain DRC41, OD650, 24 h, E. coli filamentation project, primary screen (AID 1093).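 Further: MC1000 strain lacking acrAB efflux and sulA so SOS filamentation is blocked; test concentration not given here.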 The following applies: E. coli DRC41 growth, higher = more signal, called active from +8 up or from −8 down.
Experiment [17] in a line: probe aLefty2 binding to arrayed compounds – biochemical, biotinylated probe, 635/667 nm fluorescence, primary screen (AID 1094).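 Further: score merges spot fluorescence near 667 nm with spot signal-to-noise ratio.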 The conditions noted are these: small-molecule microarray, higher = more signal.
Experiment [18] deals with Noggin (protein binding on small-molecule microarray). Kind of experiment: small molecules binding Noggin protein – biochemical, 635/667 nm fluorescence, primary screen (AID 1095).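 Further: score merges 667 nm feature fluorescence with signal to noise over triplicate slides.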 The following applies: 635 nm fluorescence, higher = more signal.
Experiment [19] addresses Neurogenic locus notch homolog protein 3 (Homo sapiens) (UniProt Q9UM47). The experiment in a line: small molecules binding NOTCH3 protein – biochemical, 635/667 nm fluorescence, primary screen (AID 1096). The conditions noted are these: small-molecule microarray, 635 nm fluorescence, higher = more signal.
Experiment [20] can be described thus: probe aEGFR binding to arrayed compounds – biochemical, biotinylated probe, 635/667 nm fluorescence, primary screen (AID 1097).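 Further: probe is a biotinylated anti-EGFR antibody binding compounds printed on slides; score combines fluorescence near 667 nm and signal to noise of each spot.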 The conditions noted are these: small-molecule microarray, higher = more signal.

Sequence of Neurogenic locus notch homolog protein 2 (Homo sapiens) (Q04721 whole entry, looked up, canonical isoform): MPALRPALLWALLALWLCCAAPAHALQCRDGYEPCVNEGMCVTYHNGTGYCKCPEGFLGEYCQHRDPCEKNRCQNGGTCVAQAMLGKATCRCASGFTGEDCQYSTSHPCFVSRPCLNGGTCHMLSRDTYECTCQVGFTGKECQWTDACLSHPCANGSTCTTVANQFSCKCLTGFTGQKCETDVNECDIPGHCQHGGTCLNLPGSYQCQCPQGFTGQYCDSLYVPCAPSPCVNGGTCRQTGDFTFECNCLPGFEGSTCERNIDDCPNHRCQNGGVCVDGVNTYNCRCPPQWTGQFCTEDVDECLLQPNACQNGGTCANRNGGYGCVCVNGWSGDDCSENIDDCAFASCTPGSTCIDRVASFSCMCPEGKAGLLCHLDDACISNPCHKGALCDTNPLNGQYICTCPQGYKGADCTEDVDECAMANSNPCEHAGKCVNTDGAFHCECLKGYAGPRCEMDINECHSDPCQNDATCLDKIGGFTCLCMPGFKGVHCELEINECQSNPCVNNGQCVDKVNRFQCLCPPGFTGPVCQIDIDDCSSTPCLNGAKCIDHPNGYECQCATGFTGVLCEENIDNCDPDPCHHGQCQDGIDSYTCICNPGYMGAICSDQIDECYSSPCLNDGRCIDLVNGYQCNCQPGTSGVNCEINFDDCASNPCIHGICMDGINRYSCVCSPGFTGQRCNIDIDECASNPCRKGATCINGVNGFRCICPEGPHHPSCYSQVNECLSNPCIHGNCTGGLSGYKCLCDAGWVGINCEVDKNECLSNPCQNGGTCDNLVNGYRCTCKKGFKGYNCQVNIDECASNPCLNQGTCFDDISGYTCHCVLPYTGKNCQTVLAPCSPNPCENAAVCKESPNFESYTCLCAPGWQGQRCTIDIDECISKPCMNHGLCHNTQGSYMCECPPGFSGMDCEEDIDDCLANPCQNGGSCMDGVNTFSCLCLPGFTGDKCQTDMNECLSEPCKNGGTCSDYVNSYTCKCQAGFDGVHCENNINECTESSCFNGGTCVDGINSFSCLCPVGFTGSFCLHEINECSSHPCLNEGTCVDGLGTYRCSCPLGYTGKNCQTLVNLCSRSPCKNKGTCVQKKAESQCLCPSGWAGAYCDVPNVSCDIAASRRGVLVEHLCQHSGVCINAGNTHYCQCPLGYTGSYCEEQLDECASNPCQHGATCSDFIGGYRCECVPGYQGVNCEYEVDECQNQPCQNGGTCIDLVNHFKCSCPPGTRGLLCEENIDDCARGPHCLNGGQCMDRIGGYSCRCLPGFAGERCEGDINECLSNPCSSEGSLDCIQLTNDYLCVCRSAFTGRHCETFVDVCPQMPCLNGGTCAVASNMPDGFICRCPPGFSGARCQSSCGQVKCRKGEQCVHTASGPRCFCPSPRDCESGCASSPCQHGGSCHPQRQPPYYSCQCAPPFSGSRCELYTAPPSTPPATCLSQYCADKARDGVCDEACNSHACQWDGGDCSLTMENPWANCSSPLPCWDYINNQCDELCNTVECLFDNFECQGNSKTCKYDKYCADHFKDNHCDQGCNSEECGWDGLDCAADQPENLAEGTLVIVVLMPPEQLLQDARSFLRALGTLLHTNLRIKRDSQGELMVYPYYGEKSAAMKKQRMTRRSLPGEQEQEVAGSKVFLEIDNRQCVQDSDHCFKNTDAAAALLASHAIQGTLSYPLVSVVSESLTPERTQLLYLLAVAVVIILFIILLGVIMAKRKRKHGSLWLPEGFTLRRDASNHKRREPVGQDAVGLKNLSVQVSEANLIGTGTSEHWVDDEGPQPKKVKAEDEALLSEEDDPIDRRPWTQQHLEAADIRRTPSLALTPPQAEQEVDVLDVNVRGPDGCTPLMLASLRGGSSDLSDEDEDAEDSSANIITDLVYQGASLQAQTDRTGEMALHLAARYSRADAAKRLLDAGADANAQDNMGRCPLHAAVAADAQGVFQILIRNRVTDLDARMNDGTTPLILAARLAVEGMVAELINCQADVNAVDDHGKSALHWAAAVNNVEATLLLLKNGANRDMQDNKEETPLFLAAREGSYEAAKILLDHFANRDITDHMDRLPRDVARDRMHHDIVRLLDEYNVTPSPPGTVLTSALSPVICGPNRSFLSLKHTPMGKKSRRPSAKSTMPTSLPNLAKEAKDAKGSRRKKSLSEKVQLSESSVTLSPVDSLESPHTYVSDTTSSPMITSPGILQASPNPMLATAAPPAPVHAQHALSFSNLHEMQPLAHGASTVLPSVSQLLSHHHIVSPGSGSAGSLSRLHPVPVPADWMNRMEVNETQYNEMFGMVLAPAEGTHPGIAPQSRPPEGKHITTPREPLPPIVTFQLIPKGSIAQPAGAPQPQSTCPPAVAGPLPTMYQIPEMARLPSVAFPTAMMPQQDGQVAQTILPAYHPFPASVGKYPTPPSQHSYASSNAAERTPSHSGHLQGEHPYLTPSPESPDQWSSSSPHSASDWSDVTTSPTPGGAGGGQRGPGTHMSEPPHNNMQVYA
Sequence of Torsin-1A-interacting protein 2 (Homo sapiens) (Q8NFQ8 whole entry, looked up): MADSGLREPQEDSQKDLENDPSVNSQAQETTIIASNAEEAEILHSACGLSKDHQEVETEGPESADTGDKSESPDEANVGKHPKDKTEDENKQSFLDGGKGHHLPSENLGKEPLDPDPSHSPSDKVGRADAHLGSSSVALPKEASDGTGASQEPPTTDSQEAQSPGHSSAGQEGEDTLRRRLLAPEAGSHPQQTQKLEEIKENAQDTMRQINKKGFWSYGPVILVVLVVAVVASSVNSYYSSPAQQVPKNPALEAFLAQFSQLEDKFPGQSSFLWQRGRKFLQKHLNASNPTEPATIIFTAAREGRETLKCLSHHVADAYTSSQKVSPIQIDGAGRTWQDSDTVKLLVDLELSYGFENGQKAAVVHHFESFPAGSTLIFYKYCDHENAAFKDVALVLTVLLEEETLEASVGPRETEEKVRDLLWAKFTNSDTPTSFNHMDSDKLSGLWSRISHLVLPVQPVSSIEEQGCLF
Sequence of Pro-neuregulin-1, membrane-bound isoform (Homo sapiens) (Q02297 whole entry, looked up, the tested form may be a part, canonical isoform): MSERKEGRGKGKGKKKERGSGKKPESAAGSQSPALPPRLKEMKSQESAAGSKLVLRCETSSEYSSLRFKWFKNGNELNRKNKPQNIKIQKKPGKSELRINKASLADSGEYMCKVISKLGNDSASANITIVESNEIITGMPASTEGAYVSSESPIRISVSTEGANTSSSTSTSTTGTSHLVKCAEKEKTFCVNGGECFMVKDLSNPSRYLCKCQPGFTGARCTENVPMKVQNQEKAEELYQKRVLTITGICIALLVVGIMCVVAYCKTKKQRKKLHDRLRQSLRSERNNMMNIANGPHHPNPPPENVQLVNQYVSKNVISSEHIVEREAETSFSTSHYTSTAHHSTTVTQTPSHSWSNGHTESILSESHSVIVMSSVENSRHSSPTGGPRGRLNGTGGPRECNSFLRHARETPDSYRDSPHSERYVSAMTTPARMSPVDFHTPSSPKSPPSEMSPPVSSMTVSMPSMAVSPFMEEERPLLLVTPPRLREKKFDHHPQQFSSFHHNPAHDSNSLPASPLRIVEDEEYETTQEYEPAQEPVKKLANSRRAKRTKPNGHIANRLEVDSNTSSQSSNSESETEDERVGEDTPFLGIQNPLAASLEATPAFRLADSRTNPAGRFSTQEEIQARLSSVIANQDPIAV

Take `CO[C@H]1O[C@H](CO)[C@@H](OC(=O)c2ccc(Br)cc2)[C@@H]2OC(=O)[C@@H](Cc3ccc4ccccc4c3)C/C=C/C[C@H](Cc3ccc4ccccc4c3)C(=O)O[C@@H]12`: the composite z-score in experiment [1] is -0.248; in [2], -0.08; in experiment [3] it was 0.0289; in [4], 0.622; in experiment [5], 0.714; in [6] it was 1.74. Further, the composite z-score was 1.2 in experiment [7]; 0.349 in [9]; 1.2 in [10]; 1.45 in experiment [11]; 2.82 in [15]; -0.0375 in experiment [17]. Also, the composite z-score in experiment [18] was 0.0104; in experiment [19], 0.478; in experiment [20], -0.112. Also, the z-score in experiment [8] was -1.14 (inactive); in [12], -2.76 (inactive); in experiment [13], -2.35 (inactive); in experiment [14], -0.842 (inactive); in experiment [16], 0.0001 (inactive).
For the compound `CCN(CC)c1ccc(N2CC=CC34O[C@@H]5/C=C\CCC(C)OC(=O)C5[C@H]3C(=O)N(CCO)[C@@H]4C2=O)cc1` (stereo not given in full), the composite z-score in [1] was 0.478; in experiment [2], -0.476; in experiment [3], -0.103; in [4], -0.57; in experiment [5] it was -0.331; in experiment [6], 1.57. The composite z-score in experiment [7] was 1.15; in experiment [9], -1.17; in experiment [10] it was -0.134; in [11] it was 1.2; in experiment [15], 3.17; in experiment [17], -0.134. In addition, the values for the composite z-score in experiment [18], in [19] and in experiment [20] were -0.563, 0.0541 and -0.203, respectively. The z-score was 1.16 (inactive) in experiment [8]; -1.27 (inactive) in experiment [12]; -2.02 (inactive) in experiment [13]; -0.806 (inactive) in [14]; 0.565 (inactive) in experiment [16].
As to `CC(C)N1C(=O)[C@@]2(c3ccc([N+](=O)[O-])cc3)CC(=O)N(C3CCCCC3)[C@@H]2c2ccc(CO)cc21`, the composite z-score was -0.437 in experiment [1]; 0.0633 in experiment [2]; -0.151 in experiment [3]; -0.0689 in experiment [4]; -0.465 in experiment [5]; -0.299 in [6]. For the same compound, the composite z-score was 0.209 in [7]; -0.293 in experiment [9]; -0.118 in [10]; 1.27 in [11]; 0.198 in experiment [15]; -0.103 in experiment [17]. The results for the composite z-score in experiment [18], in experiment [19] and in experiment [20] were 0.622, -0.509 and -0.0565, respectively. For the same compound, the z-score in experiment [8] was 1.25 (inactive); in [12], -1.78 (inactive); in experiment [13], 0.353 (inactive); in experiment [14] it was -2.19 (inactive); in experiment [16], -1.43 (inactive).
For `COCCCNC(=O)[C@]1(Cc2ccccc2N=[N+]=[N-])N=C(c2ccc(OCCCO)cc2)O[C@@H]1c1ccccc1N=[N+]=[N-]`, the composite z-score in [1] was 0.421; in experiment [2], -0.0585; in [3], 0.0797; in [4], 0.491; in experiment [5], 1.3; in [6], 1.86. Besides, the composite z-score in experiment [7] was 1.15; in experiment [9] it was 0.847; in [10], -0.0296; in experiment [11], 1.26; in experiment [15], 2.72; in experiment [17], 0.23. The composite z-score was determined as 0.115 in experiment [18], 0.836 in experiment [19] and 0.0656 in [20]. The z-score in experiment [8] is -1.93 (inactive); in [12] it was -0.922 (inactive); in [13], -0.808 (inactive); in experiment [14] it was 1.75 (inactive); in experiment [16] it was 0.561 (inactive).
For the compound `C=C[C@H](COC(C)=O)NS(=O)(=O)c1ccc(Br)cc1`, the composite z-score is -0.127 in experiment [1]; -0.256 in experiment [2]; -0.151 in experiment [3]; -0.286 in experiment [4]; -0.506 in experiment [5]; 0.241 in experiment [6]. For the same compound, the composite z-score was 0.656 in [7]; 0.0509 in experiment [9]; -0.0618 in experiment [10]; -0.0232 in [11]; -0.0639 in [15]; -0.0598 in experiment [17]. Besides, the composite z-score was 0.0055 in experiment [18], -0.564 in [19] and -0.227 in [20]. The z-score was 1.54 (inactive) in experiment [8]; 0.0313 (inactive) in experiment [12]; -1.4 (inactive) in experiment [13]; -0.124 (inactive) in experiment [14]; 0.506 (inactive) in experiment [16].
